# Measurements from PubChem BioAssay AID1209 (Sanford-Burnham Center for Chemical Genomics, 2008).
# The campaign covered roughly 190,000 compounds. About 810 (0.43%) were called active. This excerpt belongs to a sample that is enriched for actives. A number with no mark means an inactive call. Cut-off read from the data, not from the text of the source: active = inhibition above about 50%; inactive = the rest.
# Target: Mannose-6-phosphate isomerase (Homo sapiens) (UniProt P34949)
# Test: inhibitors of human PMI, primary screen, biochemical, fluorescence intensity, coupled assay (AID 1209);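 note: plate controls were DMSO vehicle for no effect and wells lacking substrate for full effect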
# Conditions: purified PMI enzyme, at 20 µM, stronger effect = higher value
# Chain of Mannose-6-phosphate isomerase (Homo sapiens) (P34949 whole entry, looked up): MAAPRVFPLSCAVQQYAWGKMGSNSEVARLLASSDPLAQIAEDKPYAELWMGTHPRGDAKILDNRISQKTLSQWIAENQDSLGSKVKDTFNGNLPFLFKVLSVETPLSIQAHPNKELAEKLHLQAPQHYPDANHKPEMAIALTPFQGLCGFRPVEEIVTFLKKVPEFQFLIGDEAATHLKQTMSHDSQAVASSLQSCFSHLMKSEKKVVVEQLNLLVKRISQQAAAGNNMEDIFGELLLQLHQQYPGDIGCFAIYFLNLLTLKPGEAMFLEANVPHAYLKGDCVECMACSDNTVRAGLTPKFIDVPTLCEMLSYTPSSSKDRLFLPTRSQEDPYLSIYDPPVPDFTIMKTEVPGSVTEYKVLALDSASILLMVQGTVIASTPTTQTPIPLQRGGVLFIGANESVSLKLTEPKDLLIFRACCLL
row,Compound,inhibition
1,O=C(NC(Cc1c[nH]c2ccccc12)C(=O)N/N=C/c1ccc(Cl)cc1)c1cccs1 (stereo not drawn),18.1%
2,CCOC(=O)c1c(NC(=O)CN(C)C)sc(C(=O)N(CC)CC)c1C,8.3%
3,COC(=O)c1cc(OC)nc2c1c(=O)n(C)c(=O)n2C,-3.1%
4,O=C(CSc1nc2[nH]ncc2c(=O)n1-c1ccccc1)NCc1cccs1,-10.6%
5,CCOc1cc(Cl)c(NC(=O)c2ccco2)cc1OCC,10.1%
6,Oc1ccc2ccccc2c1/C=N/Nc1nnc(-c2ncc[nH]2)c2ccccc12,-2.3%
7,CCOC(=O)c1sc(N)c(C(=O)OC)c1C,7%
8,COc1ccc(/C=N/NC(=O)c2nn(-c3ccc(C)c(C)c3)c(=O)c3ccccc23)cc1,13.2%
9,COc1ccc2cc(CN(CC3CCCO3)C(=O)Nc3ccccc3OC)c(=O)[nH]c2c1 (stereo not drawn),3.2%
10,O=C(CCNc1ccc(Cc2ccncc2)cc1)c1cccc([N+](=O)[O-])c1,43.5%
11,CCOc1cc(C2NC(=O)NC(c3ccccc3)=C2C(C)=O)ccc1OC(C)=O (stereo not drawn),7%
12,COc1ccc(-c2csc(NC(=O)Cc3cccc4ccccc34)c2C(=O)O)cc1,-0.1%
13,CCOC(=O)c1c(N)sc(C(=O)N(C)C)c1C,-5%
14,CCOC(=O)C1=C(C)N(C)C(=O)NC1c1c(C)nn(-c2ccc(C)cc2)c1Cl (stereo not drawn),-6.5%
15,CCOc1ccc(C2=Nn3c(nnc3-c3ccco3)SC2)cc1,8.1%
16,CC1(C)CC2(CC(c3ccccc3F)c3cc(Cl)c(O)cc3O2)NC(=S)N1 (stereo not drawn),-8.2%
17,CCOc1ccccc1N1C(=O)CC(Sc2n[nH]c(-c3ccccc3)n2)C1=O (stereo not drawn),36%
18,CN(CCO)c1cc(N2CCC3(CC2)OCCO3)c2nonc2c1[N+](=O)[O-],6%
19,C=CCn1c(SCC(=O)Nc2nc(C)cs2)nnc1C(NC(=O)c1ccccc1)C(C)C (stereo not drawn),5.4%
20,COc1ccc(-n2c(CN3CCC(C)CC3)nc3ccc([N+](=O)[O-])cc3c2=O)c(OC)c1,2.1%
21,COc1ccc(-c2oc(NC(=O)CSc3nncn3C)c(C#N)c2-c2ccc(OC)cc2)cc1,7.6%
22,O=C(COC(=O)c1cc(Cl)cc(Cl)c1)NCCN1C(=O)CSC1=O,55.7% (active)
23,COc1ccccc1N1C(=O)CC(Sc2nc(C)cc(C)n2)C1=O (stereo not drawn),0.4%
24,CC(CSc1nnnn1-c1ccccc1)Cn1c(N2CCCC2)nc2c1c(=O)[nH]c(=O)n2C (stereo not drawn),1.7%
25,Cc1ccc(C2NC(=O)NC3=C2CCc2ccccc23)cc1 (stereo not drawn),10.5%

row,Compound,inhibition
1,Cc1cc(N2CCOCC2)nc2ccc(NC(=S)N3CCN(c4ccccc4)CC3)cc12,22.5%
2,COc1ccccc1N1CCN(Cc2ccc(O)c3ncccc23)CC1,55.7% (active)
3,COCc1cc(CN2CCCC2)c(O)c2ncccc12,41%
4,COc1ccc(/C=C(\CC(=O)O)c2nc3ccccc3o2)cc1,-27.3%
5,Cc1cc(C(=O)c2cnc(/N=C/N(C)C)s2)c(F)cc1Cl,93.5% (active)
6,O=c1[nH]c2cc3c(cc2cc1CN(Cc1cccnc1)C(=S)NCc1ccco1)OCO3,53.9% (active)
7,Cc1nnc(Sc2cc(NCCO)c([N+](=O)[O-])c3nonc23)s1,-0.7%
8,COc1ccc(C2CC2/C(C)=N/OC(=O)C2CC2)cc1 (stereo not drawn),2.2%
9,CC(C)N(C(=O)c1sc2cc([N+](=O)[O-])ccc2c1Cl)C(C)C,0.2%
10,Cc1nn(CC(=O)NNC(=S)Nc2ccccc2)c(C)c1[N+](=O)[O-],0%
11,COc1cc(NC(c2ccccc2)c2ccccc2)cc(OC)c1OC,62.4% (active)
12,Nc1c(C(=O)N2CCCCC2)sc(=S)n1-c1ccccc1,57.7% (active)
13,COc1ccc(Cl)cc1-n1c(N)c(C(N)=O)sc1=S,22.6%
14,CCn1c2ccccc2c2nc3cc(C(=O)O)ccc3nc21,6.3%
15,O=c1nc(Nc2ccc(OCc3ccccc3)cc2)sc2ncccc12,3%
16,COc1ccc(CCNC(=O)CSc2ccc3ccccc3c2)cc1OC,1.7%
17,COc1ccc2c(c1)-c1nc(NC(=O)c3cccs3)sc1CC2,26.3%
18,Cc1cc(C)n(C(=O)c2ccncc2)n1,6.1%
19,COc1cc(O)c(C(C)=O)cc1OC,-15.9%
20,CCCCCc1nc2c(=O)[nH]c3ccccc3c2o1,102% (active)
21,CCN(CC)CCn1c(=N)n(CC(O)c2ccc(OC)c(OC)c2)c2ccccc21 (stereo not drawn),-0.3%
22,O=C(COC(=O)c1cc(Cl)ccc1Cl)NCCN1C(=O)CSC1=O,0.7%
23,COc1cc(/C=C2\SC(=S)NC2=O)ccc1OS(=O)(=O)c1ccccc1,29.8%
24,O=C(CSc1n[nH]c(=O)[nH]c1=O)Nc1ccc(C(=O)O)cc1,-8.4%
25,O=C(O)c1cccc(N2C(=O)/C(=C/c3ccc(SCc4ccc(Cl)cc4)o3)SC2=S)c1,73.3% (active)

row,Compound,inhibition
1,CN(C)/C=N/c1ncc(C(=O)c2ccc(Cl)cc2Cl)s1,-11.6%
2,O=C1NC(=Nc2ccc(Cl)cc2)/C(=C/c2ccco2)S1,1.4%
3,COC(=O)c1c(NC(=O)C2CC=CCC2C(=O)O)sc(C(N)=O)c1C (stereo not drawn),7.3%
4,COc1cc(/C=C(\C#N)c2nc3ccc(C)cc3[nH]2)cc([N+](=O)[O-])c1O,46.2%
5,Cc1sc(/N=C/c2ccccc2O)c(C#N)c1C,0.9%
6,CN(C)c1ccc(C(=S)NCc2ccco2)cc1,50.7% (active)
7,CCn1c(SCC(=O)N/N=C/c2ccc(C)o2)nnc1-c1ccc(C)cc1,0.6%
8,CCOC(=O)c1ccc(N/C(=N\S(=O)(=O)c2ccccc2C)c2ccccc2)cc1,10.9%
9,CCn1c(C)nc2cc(C(=O)N/N=C/c3ccccc3C)ccc21,-4.6%
10,Nc1ccc2c(c1)OC1(CCCC1)O2,6.1%
11,CCOC(=O)c1cc(-c2ccccc2)sc1NC(=O)c1ccc(OC)cc1,68.2% (active)
12,NC(=O)CSc1nnc(C2CC2)n1-c1ccccc1,-7.8%
13,CC(C)c1nnc(NC(=O)CSc2ncn[nH]2)s1,10.7%
14,CN1CCc2cccc3c2[C@H]1Cc1ccc(O)c(O)c1-3,79.7% (active)
15,CCOC(=O)Cc1csc(NC(=O)NC2(C(F)(F)F)Oc3cc(Cl)c(Cl)cc3O2)n1,57.5% (active)
16,CS(=O)(=O)N1N=C(c2ccc(Br)cc2)CC1c1cccs1 (stereo not drawn),12.1%
17,COc1ccc(S(=O)(=O)N2CCCC(C(=O)NCc3ccccn3)C2)cc1Cl (stereo not drawn),62.4% (active)
18,Fc1ccc(NC(=S)Nc2ccc3nccnc3c2)cc1,56.3% (active)
19,COc1ccc(C2=CC(c3ccc(OC)c(OC)c3)NC(=S)N2)cc1 (stereo not drawn),3.4%
20,COc1ccc(CCNC(=O)c2nnn(-c3cccc(C)c3)c2N)cc1OC,4.4%
21,O=C(NNC(=O)C1C2CCC(C2)C1C(=O)O)c1cccc(Cl)c1 (stereo not drawn),-7.9%
22,CCOc1ccc(OCCn2c(=S)[nH]c3c(N)ncnc32)cc1,11%
23,Cc1nnc(NC(=O)c2ccc3ccccc3n2)s1,-23.8%
24,CC(=O)Nc1ccc(N(C(=O)Cn2nnc3ccccc32)C(C(=O)NC2CCCC2)c2ccc(O)c(O)c2)cc1 (stereo not drawn),61.2% (active)
25,OCCN1CCN(C(c2cccs2)c2ccc3cccnc3c2O)CC1 (stereo not drawn),50.8% (active)

row,Compound,inhibition
1,O=c1cc(-c2ccc(O)cc2)oc2cc(O)c(C3OC(CO)C(O)C(O)C3O)c(O)c12 (stereo not drawn),7.9%
2,OC1(c2ccc(F)cc2)CCN(Cc2ccccc2)C1 (stereo not drawn),-8.8%
3,O=[N+]([O-])c1c(NCCO)cc(N2CCCCC2)c2nonc12,57.8% (active)
4,Cc1oc2c(c1C(=O)N1CCC(C)CC1)C(=O)c1ccccc1C2=O,1.3%
5,CCOc1ccc(NC(=O)CSc2nnc(-c3ccccn3)n2C)cc1,2.1%
6,CCOC(=O)C1=C(Cc2ccc(OC)cc2)C(=O)c2ccccc2C1=O,22.9%
7,O=C(CCS(=O)(=O)c1ccc(Cl)cc1)OCC(=O)N1CCCCC1,9.3%
8,CN1CCc2nc3sc(C(=O)NCc4ccccc4)c(N)c3cc2C1,-30.8%
9,O=C(/C=C/Sc1ncn[nH]1)c1ccc(Cl)cc1,50.3% (active)
10,CCOC(=O)N1CCN(C(=O)Cn2ccc3c(OC)cccc3c2=O)CC1,3.2%
11,O=C(Nc1ccc(F)cc1)c1ccc(Cn2cnnn2)cc1,-9.3%
12,S=c1sc2c(Cl)ncnc2n1-c1ccccc1,-30.4%
13,CC(=O)c1cn(CCCCCCCn2cc(C(C)=O)c(=O)[nH]c2=O)c(=O)[nH]c1=O,1.5%
14,Cc1ccc(CN(c2ccc(C(=O)NCc3cccnc3)cc2)S(C)(=O)=O)cc1,-2.9%
15,COc1ccc(NC(=S)Nc2ccc3nc(C)c(C)nc3c2)cc1,45%
16,CCN(CC)S(=O)(=O)c1ccc2c(c1)nc(CCC(=O)Nc1ccc(N3CCOCC3)cc1)n2C,3.7%
17,O=C(NCC(=O)N(Cc1cccs1)C(C(=O)NC1CCCCC1)c1ccco1)c1ccco1 (stereo not drawn),11%
18,O=C(NCc1ccco1)c1cccc(Nc2nc3ccc(Br)cc3[nH]2)c1,22%
19,CC(=O)c1c(C(=O)O)[nH]c(C(=O)O)c1C,108% (active)
20,Cc1ccc(Nc2nc(=O)c3cccnc3s2)cc1,1.7%
21,O=C(CCc1ccccc1)Nc1ccc(N2CCOCC2)c(Cl)c1,11.3%
22,O=C1/C(=C/c2cccc([N+](=O)[O-])c2)CCc2ccccc21,14.1%
23,Nc1nonc1-c1noc(N2CCCCC2)n1,6%
